Data from PubChem BioAssay AID588342 (National Center for Advancing Translational Sciences (NCATS), 2011).
About 25,000 (6.9%) of roughly 360,000 compounds were called active. Another 9% or so got no clear call; they are omitted. The call rests on the fitted dose curve; in most records, active means well fitted inhibition curve with a large enough effect; inconclusive means small, poorly fitted or top-dose-only effect; inactive means flat fitted curve, though single readings scatter. For the sample, actives were picked, then their nearest neighbours and some compounds at random.

Molecular target: Luciferin 4-monooxygenase (Photinus pyralis) (UniProt P08659)
Experiment: qHTS profiling assay for firefly luciferase inhibitor/activator using purifed enzyme and Km concentrations of substrates (counterscreen for miR-21 project); further: nearly all actives have a fitted effect of over 55% in size;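 on activity change, negative = inhibition: plate controls were vehicle for no effect and reference inhibitor for full effect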
Settings: purified FLuc, luminescence inhibition; series mostly up to 57.5 µM; activity change, negative = inhibition: at the top concentration
From the text: MLPCN Grant: 1 R21 NS059478-01 (miR-21 grant) Assay Provider: NCGC NCGC Assay Overview: Firefly (Photinus pyralis) luciferase is one of the most commonly used transcriptional reporters for a number of reasons. It is considered one of the more dynamically responsive reporters -that is, responsive to changes in reporter transcription - as it requires no post-translational modifications and is enzymatically active directly after protein synthesis (Wood, 1998). Additionally, the half-life of the luciferase protein is short relative to other reporter-gene products (Wood, 1995). Whereas reporters with long half-lives potentially allow for increased signal due to accumulation of reporter-gene product, once accumulated in the cell, dynamic changes in reporter-gene expression may be difficult to detect(Fan and Wood, 2007; Almond et al., 2004). It has been shown that wild-type P. pyralis luciferase has a half-life of approximately […] hours in mammalian cells (Thompson et al., 1991). Firefly luciferase reporter-gene assays are also generally considered one of the most sensitive assay types (Wood, 1995; Wood, 1998). Although light produced in a bioluminescence reaction is of lower intensity than that produced during fluorescence emission, this is offset by little to no background light inherent to luminescent assays. Thus the luciferase reporter can be expressed at much lower levels than fluorescent proteins while still providing robust signal. # However, it was initially observed, in 1991, by Thompson et al., that compounds that resemble the substrates of firefly luciferase (FLuc) can act as competitive inhibitors of the enzyme, and that these compounds, upon interaction with luciferase in the cell, can actually stabilize the protein and increase its half-life. Accumulated intracellular FLuc protein can be measured as an increase in luminescence signal, upon addition of detection reagents (which contain high concentrations of FLuc substrates) commonly used in high-throughput screening. In cell-based reporter gene assays that use FLuc as the reporter gene to quantitate the potential influence of a given compound against the target biology, this apparent increase in luminescence can mistakenly be interpreted as identification of a compound that is active against the target of interest. This is the case for the miR-21 FLuc reporter gene assay used to identify inhibitors of the miR-21 pathway (PubChem AID 2289) - compounds of interest will inhibit miR-21 biogenesis/expression or activity, and are identified by causing an increase in luminescence, due to increased FLuc translation. However, FLuc inhibitory compounds that stabilize the FLuc protein will give an identical read-out, making it difficult to distinguish compounds that are active against the target from those active against FLuc. Previous profiling work to determine the prevalence of compounds that affect FLuc enzymatic activity (PubChem AID 411) identified that ~3% of the MLSMR library (then at ~72K) inhibited FLuc. […] Since the MLSMR had grown to ~350K compounds, and since it was expected that a significant percentage of compounds found active in the miR-21 FLuc assay would be FLuc inhibitors, the library was screened for activity against FLuc using a biochemical assay of purified FLuc and KM concentrations of FLuc substrates (D-luciferin and ATP).
NCGC Assay Protocol Summary: Reagents: 50mM Tris acetate, pH 7.5; 10mM Mg acetate; 10uM D-luciferin (Sigma #L9504); 10uM ATP; 0.01% Tween-20; 0.05% BSA; 10nM P. pyralis luciferase (Sigma #L9506) Control compounds used were two known firefly luciferase inhibitors (compounds (2) and (5) in Auld et al., 2010), and DMSO. […]

Luciferin 4-monooxygenase (Photinus pyralis), sequence (P08659 whole entry, looked up): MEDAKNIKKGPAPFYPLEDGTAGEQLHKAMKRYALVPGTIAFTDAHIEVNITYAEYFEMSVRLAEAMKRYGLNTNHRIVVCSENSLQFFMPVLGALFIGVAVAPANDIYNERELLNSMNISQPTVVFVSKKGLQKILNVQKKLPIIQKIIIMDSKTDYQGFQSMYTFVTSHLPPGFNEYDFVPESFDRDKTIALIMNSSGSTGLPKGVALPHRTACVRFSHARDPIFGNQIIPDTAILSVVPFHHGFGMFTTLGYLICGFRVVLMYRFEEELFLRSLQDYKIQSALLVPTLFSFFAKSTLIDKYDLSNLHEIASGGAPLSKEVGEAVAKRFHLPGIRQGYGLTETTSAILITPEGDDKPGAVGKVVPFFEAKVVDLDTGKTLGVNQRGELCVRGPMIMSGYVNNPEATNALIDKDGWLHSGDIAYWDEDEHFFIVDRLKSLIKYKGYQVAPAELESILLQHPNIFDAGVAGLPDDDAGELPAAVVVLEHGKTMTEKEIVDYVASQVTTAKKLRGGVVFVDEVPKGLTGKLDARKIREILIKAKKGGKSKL

Structure (SMILES)	activity change, negative = inhibition	Potency
COc1ccc2oc(=N)c(C(=O)Nc3ccc(Br)cc3)cc2c1	2.17% (inactive)	
Cc1ccccc1CCNC(=O)C1CCN(c2nc3ccccc3nc2C(F)(F)F)CC1	-6.81% (inactive)	
CCOC(=O)/C(=N\Nc1cc(Cl)ccc1Cl)N1CCN(C)CC1	-1.6% (inactive)	
O=C(Nc1ccncc1)c1ccccc1[N+](=O)[O-]	3.49% (inactive)	
Cn1cccc1/C=N/NC(=O)c1ccc(OC(F)(F)C(F)F)cc1		12 µM (active)
CCCC(=O)Nc1nc2ccc(NC(=O)c3cccnc3)cc2s1	-20.6% (inactive)	
CCOc1ccc(C(O)Cc2nc3ccccc3n2C)cc1 (stereo not given)	-11.3% (inactive)	
CN(C)/C=C1\C=C(c2ccccc2)OC1=O	-15% (inactive)	
Nc1ccc(C(=O)N2CCN(S(=O)(=O)c3ccc(Cl)cc3)CC2)cc1[N+](=O)[O-]	-0.246% (inactive)	
O=C(CN(c1cc(C(F)(F)F)ccc1Cl)S(=O)(=O)c1ccccc1)NCc1cccnc1	7.62% (inactive)	
Cc1nc(-c2ccc(Cl)cc2)sc1C1(C)CC(c2ccccc2F)=NO1 (stereo not given)		19 µM (active)
COc1cc(Cl)c(C)cc1NC(=O)COC(=O)c1cc(SC)ccc1Cl	2.75% (inactive)	
COc1ccccc1CNC(=O)c1ccc(NC(=O)N2CC(C)Sc3ccccc32)cc1 (stereo not given)	-13.1% (inactive)	
O=C1C=C(NCCNc2c(F)c(F)c(CO)c(F)c2F)CCC1	1.96% (inactive)	
COc1ccc2[nH]c3c(c2c1)CCN(C(=O)CCC1CCCC1)C3c1ccc(F)cc1 (stereo not given)	-0.437% (inactive)	
CC(/C=C/c1ccco1)=N/NC(=O)C1COc2ccccc2O1 (stereo not given)	-20.5% (inactive)	
CCOc1ccc(S(=O)(=O)N2CCC(C(=O)NCC(=O)Nc3cccc(Cl)c3C)CC2)cc1	-2.11% (inactive)	
Cc1ccsc1/C=C1\SC(N2CCOCC2)=NC1=O		10.7 µM (active)
O=C(/C=C/c1ccccc1[N+](=O)[O-])OC1CCCCC1=O (stereo not given)		15.1 µM (active)
O=C(O)CCCCCNc1ncnc2ccc(Br)cc12	0.793% (inactive)	
Clc1ccc(Cc2nnc(-c3cccs3)o2)cc1		19 µM (active)
CC(=O)Nc1ccc(NC(=O)CCCNC(=O)c2ccc(Cl)cc2)cc1	-0.774% (inactive)	
COc1ccc(-c2nn(CC(=O)Nc3ccccc3F)c3c2cnc2ccc(F)cc23)cc1	5.92% (inactive)	
C/C(=N\NC(=O)c1cc2c(s1)CCC(C)C2)c1cccnc1 (stereo not given)		16.9 µM (active)
COC(=O)Cc1ccc(OCC(=O)NC2CCCC2)cc1	2.01% (inactive)	

Structure (SMILES)	activity change, negative = inhibition	Potency
COc1ccc(S(=O)(=O)NC(C)C(=O)N2CCCCCC2)cc1 (stereo not given)	1.17% (inactive)	
O=C(Cn1c(=O)n(Cc2ccccc2)c(=O)c2sc3ccccc3c21)Nc1ccccc1F	1.86% (inactive)	
C[C@@H]1O[C@@H](OC[C@H]2O[C@@H](Oc3c(-c4ccc(O)cc4)oc4cc(O)cc(O)c4c3=O)[C@H](O)[C@@H](O)[C@@H]2O)[C@H](O)[C@H](O)[C@H]1O	3.05% (inactive)	
Cc1cc2c(cc3c(SCc4cccc(Cl)c4)nnc(C)n32)o1	-12.8% (inactive)	
COc1cc(OC)c(OC)cc1/C=C/c1nc2cc3ccccc3cc2c(=O)n1-c1ccc(F)c(Cl)c1	-1.28% (inactive)	
Cc1cccc(-c2oc3ccc(-c4ccc5c(c4)OCO5)cc3c2C#Cc2cncn2C)c1	-28% (inactive)	
C/C(=N/NC(=O)c1ccn(C)n1)c1ccncc1	-5.86% (inactive)	
Cc1ccc(Cl)cc1N1CCN(C(=O)C2CCC(CNS(=O)(=O)c3cccs3)CC2)CC1 (stereo not given)	0.57% (inactive)	
Cc1ccccc1OCC(=O)Nc1nnc(S(=O)(=O)N2CCCC2)s1	-9.21% (inactive)	
O=C(CSc1nc2ccccc2[nH]1)Nc1nc(-c2ccccc2)c(-c2ccccc2)o1	-1.43% (inactive)	
Cc1ccc(CNC(=O)CCc2c(C)nn(-c3ccc(N4CCCC4)nn3)c2C)cc1	-0.845% (inactive)	
O=C1c2ccccc2C(=O)N1Cc1cc(-c2ccccc2Cl)no1	-14% (inactive)	
CCN(CC)CCNC(=O)c1cc2c(=O)oc3ccc(C)cc3c2s1	3.49% (inactive)	
COc1cccc(NC(=O)N(Cc2cn(C)c3ccccc23)C2CCCCCC2)c1	4.23% (inactive)	
COC(=O)/C=C/C(=O)NCc1ccco1	-0.0929% (inactive)	
C/C(=N\OCC(=O)O)c1ccc(Cl)cc1	-4% (inactive)	
COc1ccc(-n2nc(C(=O)NCC(=O)N3CCN(c4ccccc4OC)CC3)c3ccccc3c2=O)c(OC)c1		1.69 µM (active)
COc1cc(/C=N/Nc2nn3cnnc3c3ccccc23)cc(OC)c1OC		0.953 µM (active)
COc1ccc(OC)c(/C=N/NC(=O)CSc2nnc(C)n2-c2ccccc2)c1	-6.59% (inactive)	
COc1cccc(NC(=O)c2nn(-c3ccc(OC)cc3OC)c(=O)c3ccccc23)c1	-0.385% (inactive)	
Cc1cc(Nc2ccc(Cl)cc2)nc(N2CCOCC2)n1	-3.8% (inactive)	
O=C(O)Cc1sc(-c2ccccc2)nc1-c1cccs1		23.9 µM (active)
Cc1cccc(OCCSc2nc3ccccc3n2CC(=O)N2CCCCC2)c1C	-7.31% (inactive)	
O=C(c1ccc(S(=O)(=O)c2ccccc2)cc1)N1CCCCCC1	4.38% (inactive)	
Cc1noc(C)c1COc1ccc2ccc(=O)oc2c1	0.0642% (inactive)	
